Assay outcomes from PubChem BioAssay.
S aureus helic = inhibitors of S. aureus replicative helicase, primary screen, biochemical, fluorescence unwinding readout; inhibition, % (test concentration not listed); 0.05% of 120,000 active; replicative DNA helicase (DnaC/DnaB), Staphylococcus aureus; purified S. aureus helicase, fluorescence unwinding assay; in the data active = inhibition above about 25%, passing the limit was not always enough
Sa growth 42C = S. aureus growth inhibition at 42 and 30 °C, primary screen, LtaS inhibitor project, RN4220, two temperatures | OD600, 20 h, 42 °C; hits give low values | relative growth, % (no concentration beside the values) | 0.53% of 170,000 active;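 active = relative growth at most 50% at the other temperature and 20+ points below 30 °C, or under 10% at both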
A number is an active result; . = inactive; / = no result shown. The entries come from a sample that favours hits as a whole.

SMILES	S aureus helic	Sa growth 42C
CN(C)[C@@H]1C(=O)C(C(N)=O)=C(O)[C@@]2(O)C(=O)C3=C(O)c4c(O)cccc4[C@@](C)(O)[C@H]3C[C@@H]12	/	-0.1
CCN(CC)C(=O)CN1CCCN(Cc2ccc(F)cc2)S1(=O)=O	.	.
CC(C)Nc1ccc(Nc2ccccc2)cc1	.	4.5
Cc1cc(C)[n+]2c(-c3ccccc3)csc2n1	.	.
O=C1CCN(C(=O)c2ccc3ccccc3n2)CC1	.	/
Cc1ccc(C(O)(c2ccc(C)c(C)c2)C2CN3CCC2CC3)cc1C (stereo not given)	.	23
CN(C)C(=S)SSC(=S)N(C)C	/	-0.7
Cn1c(=O)c2ncnnc2n(C)c1=O	.	5.9
OC(c1cccs1)(c1cccs1)C1CN2CCC1CC2 (stereo not given)	.	.
CN1C(=O)C(=Cc2ccc(Br)cc2)C(=O)N(C)C1=O	.	.
CC1(C)NN1CCCN1NC1(C)C (stereo not given)	.	.
Cc1ccc2c(c1)C1CN(C)CCC1N2Sc1ccc(Cl)cc1 (stereo not given)	.	-1.3
CN1CCc2cc3c(c4c2C1Cc1ccccc1-4)OCO3 (stereo not given)	.	0.1
Cc1ccn2c(CN3CCNCC3)c(C)nc2c1	.	.
Cc1ccc2c(c1)C1CN(C)CCC1N2C(=O)Cc1cccs1 (stereo not given)	.	.
COCCNC(=O)C1c2ccccc2C(=O)N2CCCCC12 (stereo not given)	.	.
Cn1nnnc1SC1CCOC1=O (stereo not given)	.	.
COc1ccc(CCNCc2ccccc2O)cc1	.	.
O=c1[nH]c(=S)[nH]c(O)c1C(c1ccc(F)cc1)N1CCCCC1 (stereo not given)	.	.
CC(=O)Nc1ccc(-c2ccccc2)cc1	/	.
Cc1cc(OCC(=O)NC2CC2)c2c3c(c(=O)oc2c1)CCC3	.	.
CCCCCCCCCCCCCCCC[N+](C)(C)C	/	-0.5
COc1ccc2c(c1OC)C(=O)OC2C1c2cc3c(cc2CCN1C)OCO3 (stereo not given)	.	.
Cc1ccc(NC2=NC(C)CS2)c(C)c1 (stereo not given)	.	.
